Only a sample is shown. How many sequences the whole screen found active is unknown.
B1: il10ra_site1_normal_mot_39ab2cb694c8b9c1dc7e65c0d672c93e_0001_000000036_0001_53_65_H_._HHH_b2_05692_af2_0001_0000600025_0000002_0 (protein)
chain: SSSSDEEEEELRELVEEVERLIERNDREEALRVAAEALRLAFRARNPEVLQLLWELAKLLSSSSS
B2: il10ra_site1_sap_13_mot_8756ee2cf497b5429c717dfc0c0bcfd6_0001_000000186_0001_1_13_H_._HHH_b2_05518_af2_0001_0000600027_0000001_0_0001 (protein)
chain: SSSSDLEELARAAVRLIEQAIEWGDEERAKFALLALEMAAEETNDPELRELLEELEKLLRGSSSS
B3: il10ra_site1_sap_25_mot_HHH_b1_08133_000000195_0001_1_19_H_._HHH_b1_03607_0001_0000200023_0000001_0_0001_af2pred_0001 (protein)
chain: SSSSSEEVEELEEEARELIKRNDPEEVLKIIRRLARLAFRLNDPEISKIAIELAELLKKLDSSSS
B4: il10ra_site1_normal_mot_HHH_b2_02337_000000026_0001_38_52_H_._HHH_b2_04211_af2_0001_0000300011_0000002_0 (protein)
chain: SSSSDEEREEIEELIKEFEELLERGDREEAVRVVTEALQFALKLGDQELLKRIWELVKSLSSSSS
B5: il10ra_site1_sap_17_mot_HHH_b1_06914_000000280_0001_1_18_H_._HHH_b2_08155_0001_0000100009_0000001_0_0001 (protein)
chain: SSSSDEANERVWELLREALHIDDPEEAREVVEEAAEIAEERNNRVLLHNIRFLLRQLEKGSSSSS
B6: il10ra_site1_sap_23_mot_HHH_b1_08616_000000009_0001_1_19_H_._HHH_b2_04715_af2_0001_0000100004_0000001_0_0001 (protein)
chain: SSSSSDQEEQLIRALLWFAEWTSNPTARRLMLEQAERHARELGNEELREEVERVEKELEESSSSS
B7: il10ra_site1_normal_mot_HHH_b1_05056_000000217_0001_1_20_H_._HHH_b2_03866_0001_0000200011_0000001_0 (protein)
chain: SSSSSSEEREEVEELLEEAEHVDDLRELARILAEAVRFAYEGKDEEALQLVWEVVRRLFSSSSSS
B8: il10ra_site1_sap_16_mot_HHH_b2_00943_af2_000000149_0001_1_17_H_._HHH_b1_06222_0001_0000300032_0000001_0_0001_af2pred_dldesign_0_af2pred (protein)
chain: SSSSSPENEELVRLIREVAELLYDGKPEEAREKLKEAEELTEKLGDEIFKRNIELLRKELESSSS
B9: il10ra_site1_sap_16_mot_HHH_b1_06789_af2_000000041_0001_1_20_H_._HHH_b1_04240_af2_0001_0000500015_0000001_0_0001 (protein)
chain: SSSSSDEEYEEEVERLLEEAEKIPDPREAAEVLLKALRVALRGNDPELLHLVWEVLEEISSSSSS
B10: il10ra_site1_normal_mot_HHH_b1_06057_000000129_0001_22_38_H_._HHH_b2_05766_0001_0000200026_0000001_0 (protein)
chain: SSSSDRTARWSVEFALRVAEELAKRDPERARELLEHLAELLKEARDEELLEEVERLLEEIGSSSS
B11: il10ra_site1_normal_mot_HHH_b2_08287_af2_000000247_0001_1_16_H_._HHH_b2_07820_0001_0000300057_0000001_0_af2pred_0001 (protein)
chain: SSSSDEEEEEVKELLEEAKRIDDPRERTRVLVEAYALAFELNNPELEELVKEVAIELLERSSSSS
B12: il10ra_site1_sap_19_mot_HHH_b1_04514_000000156_0001_1_18_H_._HHH_b1_01679_0001_0000100001_0000001_0_0001_af2pred_0001 (protein)
chain: SSSSSSEAEKEVAKILIEVLRLNDEEAAERISHLLIRLIVEGDERLIEEIRELFEEVEENSSSSS
B13: il10ra_site1_normal_mot_HHH_b1_05672_af2_000000246_0001_1_19_H_._ems_3hC_444_af2_0001_0000400050_0000001_0 (protein)
chain: SSDLREEFSRVLIRAVRAAARHDEEKAEELVRRAEEIAEELGDEELERYVEIVKNFVESATRSSS
B14: il10ra_site1_sap_24_mot_HHH_b2_00622_af2_000000153_0001_40_57_H_._1ad9cd31332199d645683f25bccb3f2f_0001_af2_0001_0000400010_0000001_0_0001 (protein)
chain: SSSSSDEEAEEQVEELLEEAKRIEDREEVLRLLIEANRIAFRAGNDELQREIWRVAQELSSSSSS
B15: il10ra_site1_sap_19_mot_HHH_b1_01585_000000217_0001_1_18_H_._HHH_b1_05870_af2_0001_0000200018_0000002_0_0001 (protein)
chain: SSSSSRAEKVREILEEVVELQRQGDKEEAERLLEELLEELEELGDVNSLVNVEYLLRAVRKSSSS
B16: il10ra_site1_normal_mot_HHH_b1_01827_000000263_0001_1_19_H_._HHH_b2_07433_0001_0000500029_0000001_0_af2pred_0001 (protein)
chain: SSSSSTEEVERVIKLIRRALEIEDEEERRRLLEEAVELAEEGGNLVLLISARFALEDVEQSSSSS
B17: il10ra_site1_sap_10_mot_HHH_b1_05704_af2_000000048_0001_1_18_H_._HHH_b2_04382_0001_0000100002_0000001_0_0001_af2pred_0001 (protein)
chain: SSSSSEEEERVELALRFVKFLLKAGDPEAARFFVEWALEKAKELGNEELEEEAEELLREARSSSS
B18: il10ra_site1_sap_18_mot_HHH_b2_04327_000000030_0001_41_55_H_._HHH_b2_03484_af2_0001_0000400008_0000001_0_0001_af2pred_0001 (protein)
chain: SSSSSSSEEEELMQLAAEISRHASPEEIRRLFELLVRLYHEGDPELKEELRELIEEIKSSSSSSS

biological target: il10ra, Q13651; assay: yeast display titration
Sequence (Q13651 whole entry): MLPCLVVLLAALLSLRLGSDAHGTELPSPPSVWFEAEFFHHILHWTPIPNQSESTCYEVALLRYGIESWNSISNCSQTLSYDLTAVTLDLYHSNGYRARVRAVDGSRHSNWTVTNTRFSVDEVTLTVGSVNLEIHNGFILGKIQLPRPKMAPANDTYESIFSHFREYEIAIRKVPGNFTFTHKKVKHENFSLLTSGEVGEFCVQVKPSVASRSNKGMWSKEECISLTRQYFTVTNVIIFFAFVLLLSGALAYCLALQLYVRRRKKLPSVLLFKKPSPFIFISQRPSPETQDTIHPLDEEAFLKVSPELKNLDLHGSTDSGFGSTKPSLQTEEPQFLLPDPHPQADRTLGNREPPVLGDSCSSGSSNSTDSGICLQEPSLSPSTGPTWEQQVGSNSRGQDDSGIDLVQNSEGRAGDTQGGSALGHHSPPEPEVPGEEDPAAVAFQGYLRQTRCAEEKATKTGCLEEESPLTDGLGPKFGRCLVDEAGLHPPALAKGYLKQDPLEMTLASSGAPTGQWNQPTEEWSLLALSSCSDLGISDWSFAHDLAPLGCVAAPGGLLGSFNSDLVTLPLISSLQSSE

Row | Binder | apparent Kd
1 | B1 | no binding seen (inactive)
2 | B2 | no binding seen (inactive)
3 | B3 | > 233 nM (inactive)
4 | B4 | no binding seen (inactive)
5 | B5 | no binding seen (inactive)
6 | B6 | no binding seen (inactive)
7 | B7 | no binding seen (inactive)
8 | B8 | no binding seen (inactive)
9 | B9 | no binding seen (inactive)
10 | B10 | no binding seen (inactive)
11 | B11 | no binding seen (inactive)
12 | B12 | no binding seen (inactive)
13 | B13 | no binding seen (inactive)
14 | B14 | no binding seen (inactive)
15 | B15 | no binding seen (inactive)
16 | B16 | no binding seen (inactive)
17 | B17 | no binding seen (inactive)
18 | B18 | no binding seen (inactive)

Reference: publication PMC10163288
